Screening results deposited in PubChem by National Center for Advancing Translational Sciences (NCATS).
A selection: hits, their analogues and other compounds. The true share with any hit is near 3.2%.
15-hLO-2 inh = qHTS Assay for Inhibitors of 15-hLO-2 (15-human lipoxygenase 2); Potency, µM (doses to about 57.1 µM), most hits filed as inhibitors; 110,000 tested, 0.56% active; AID 881, 2007; purified 15hLO-2, xylenol orange hydroperoxide absorbance; Polyunsaturated fatty acid lipoxygenase ALOX15B (Homo sapiens), O15296; further: nearly all actives have a fitted effect of over 60% in size
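Read-out: hydroperoxide product oxidises ferrous iron, measured as xylenol orange complex via the 573-to-405 nm absorbance ratio after 30 min. Reaction: 50 nM enzyme, 15 min compound preincubation, 45 uM arachidonic acid, 90 min RT, Hepes pH 7.5 with Triton X-100.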
12-hLO inh = qHTS Assay for Inhibitors of 12-hLO (12-human lipoxygenase) | Polyunsaturated fatty acid lipoxygenase ALOX12 (Homo sapiens), P18054 | 150,000 tested, 0.12% active | purified 12-hLO, xylenol orange hydroperoxide absorbance | Potency, µM (titrated, usually from 57.1 µM), most hits filed as inhibitors; further: nearly all actives have a fitted effect of over 55% in size
Target sequence (P18054 whole entry, looked up): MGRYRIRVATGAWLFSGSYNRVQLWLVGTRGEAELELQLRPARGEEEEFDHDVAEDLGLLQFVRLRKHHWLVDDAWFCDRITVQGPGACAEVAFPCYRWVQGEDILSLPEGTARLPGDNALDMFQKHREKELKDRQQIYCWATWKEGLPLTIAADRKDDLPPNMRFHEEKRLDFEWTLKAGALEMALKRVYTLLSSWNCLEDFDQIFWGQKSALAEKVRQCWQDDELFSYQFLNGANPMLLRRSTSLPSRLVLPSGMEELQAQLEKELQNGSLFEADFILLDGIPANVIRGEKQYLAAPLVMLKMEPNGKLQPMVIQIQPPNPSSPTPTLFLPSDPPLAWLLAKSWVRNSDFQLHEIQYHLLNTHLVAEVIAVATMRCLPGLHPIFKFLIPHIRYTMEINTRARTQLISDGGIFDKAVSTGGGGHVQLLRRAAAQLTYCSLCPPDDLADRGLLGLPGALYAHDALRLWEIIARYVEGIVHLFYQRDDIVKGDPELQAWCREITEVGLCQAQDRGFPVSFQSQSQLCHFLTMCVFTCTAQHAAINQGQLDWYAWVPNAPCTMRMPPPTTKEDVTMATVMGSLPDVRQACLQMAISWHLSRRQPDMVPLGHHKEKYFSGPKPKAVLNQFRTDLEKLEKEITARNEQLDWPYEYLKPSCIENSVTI
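Purified human 12hLO (150 nM final) was preincubated with compounds for 15 min at room temperature in 25 mM Hepes pH 7.0, 0.01% Triton X-100, then reacted with 40 uM arachidonic acid for 30 min. Hydroperoxide was detected with ferrous iron/xylenol orange.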
PNC inhibitor = High Content Assay for Compounds that inhibit the Assembly of the Perinucleolar Compartment; activity change (PNC), negative = inhibition, % at 10 µM; PC3M PTB-GFP, PNC prevalence imaging, 16 h; hits give low values; 140,000 tested, 3.1% active;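 active means readout at or below -70, meaning at least 70% loss of cells showing the perinucleolar compartment, a nuclear body marking cancer cells; inconclusive means readout between -30 and a set limit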
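Compounds are pinned in duplicate onto adhered PC3M cells stably expressing GFP-tagged PTB and incubated 16 h at 37 C. Cells are then fixed, nuclei stained with Hoechst, and PNC-positive cells counted.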
Numbers stand for hits; i = inactive; ? = inconclusive; nt = no result shown; [ ] = remark or other dose. Unless noted, the call rests on the fitted dose curve; in most records, active means well fitted curve in the direction sought with a large enough effect; inconclusive means small, poorly fitted or top-dose-only effect, or another doubt; inactive means no such curve, though single readings can be large; an effect the other way counts as inactive or inconclusive.

SMILES	15-hLO-2 inh	12-hLO inh	PNC inhibitor
CC(=O)Nc1cccc(NC(=O)CSc2nc3ccccc3o2)c1	nt	i	i
CC(C)NC(=O)[C@@H]1C[C@@]1(C)[C@@H](NC(=O)OCc1ccccc1)c1ccccc1	i	i	i
COc1ccc(C2=NOC(C(=O)NCc3ccc(F)cc3)C2)cc1OC (stereo unspecified)	i	i	-96
C[C@@H](CCCCC(=O)Nc1ccc(C(F)(F)F)cc1)NCCc1cnc[nH]1	i	i	nt
Cc1ccc([N+](=O)[O-])c(C)c1	i	i	nt
CC(C)(C)C(=O)n1nc(-c2ccccc2)oc1=O	nt	i	-109
COCCn1c(SCC(=O)Nc2nnc(C)s2)nnc1-c1cc2ccccc2cc1O	i	i	-91
O=C(Cn1cnc2c(nnn2Cc2ccccc2)c1=O)N1CCN(c2ccccc2)CC1	i	i	?
CC(C)(C)NC(=O)Cn1c(SCC(N)=O)nc2ccccc21	i	i	i
O=C(OCc1nnc(-c2ccc(Cl)cc2)o1)c1ccncc1	i	i	i
Cc1cccc(C)c1OCC(=O)Nc1cccc(NC(=O)c2ccco2)c1	nt	i	-119
CC(C)/C(=N/[N+](C)(C)C)c1ccccc1	i[11.4 µM]	i[11.4 µM]	nt
CC(C)Sc1nc2sc(-c3ccccc3)cc2c(=O)n1N	i	i	-106
Cc1cn(C2OC(COC(=O)c3ccccc3)C(OC(=O)c3ccccc3)C2OC(=O)c2ccccc2)c(=O)[nH]c1=O (stereo unspecified)	nt	i	-119
O=C(C1CCCN(S(=O)(=O)c2cnc[nH]2)C1)N1CC(=O)N(CCc2ccccc2)C(=O)C1 (stereo unspecified)	nt	i	-119
CCOC(=O)c1c(C)[nH]c(C(=O)N/N=C/c2ccc(Br)cc2)c1C	nt	i	-113
CCn1cc(CNC(=O)c2cccc([N+](=O)[O-])c2)cn1	nt	i	i
Cc1ccc(C)c(NC(=O)COC(=O)CC2c3ccccc3CCN2S(=O)(=O)c2ccc(F)cc2)c1 (stereo unspecified)	nt	i	i
O=S(=O)(c1ccccc1)N1CCC2(CC1)CN(c1ccncc1)C2	i	i	nt
CC(C)NC[C@@H](O)c1ccc(O)c2ncccc12	i[11.4 µM]	i[11.4 µM]	nt
CCn1c(C)nc2cc(C(=O)N=Nc3c(O)[nH]c4c(C)cc(C)cc34)ccc21	nt	i	i
Cc1nc(C)c(C(=O)C2=C(O)C(=O)N(CCCN(C)C)C2c2ccco2)s1 (stereo unspecified)	i	i	-80.9
C=CCN1c2ccccc2[C@]23C[C@@H](C(=O)OC)N(S(=O)(=O)c4c(C)noc4C)C2=NC(C(=O)OC)=C(C(=O)OC)[C@H]13	nt	i[11.4 µM]	nt
Cc1cc(O)ccc1NC(=O)CCN1C(=O)c2ccc([N+](=O)[O-])cc2C1=O	nt	i	-97.9
COc1ccccc1CNC(=O)C1CCN(Cc2nc(-c3cccc(Cl)c3)oc2C)CC1	i	i	i
SMILES	15-hLO-2 inh	12-hLO inh	PNC inhibitor
O=c1c(-c2ccccc2)coc2cc(O)cc(O)c12	i	11µM	nt
CC(=NC(C)C)C1=C(O)C(C)OC1=O (stereo unspecified)	nt	i	i
O=C(CNC(=O)c1ccco1)OCc1ccc(Cl)cc1	i	i	-80.9
COc1cc(C2C=C(C34CC5CC(CC(C5)C3)C4)NC(=S)N2)cc(OC)c1OC (stereo unspecified)	i	11.2µM	i
Cn1cc(Cl)c(C(=O)NNC(=S)NC2CCCCC2)n1	nt	i	-109
O=C(CC(=O)NC1CCCCC1)N/N=C/c1cccc2ccccc12	i[11.4 µM]	i	-86
COc1cccc(/C=C(/C#N)c2ccc(F)cc2)c1OCc1cccc(C(=O)O)c1	nt	i	i
Cc1ccc(S(=O)(=O)N(CC(=O)O)c2ccc(Cl)cc2)cc1	nt	i	nt
Cc1cc(C)nc(N2CCCC(C(=O)Nc3nnc(C)s3)C2)n1 (stereo unspecified)	i	i	i
Cc1cc(C)n2nc(C(=O)OCC(=O)Nc3ccc4c(c3)OC(F)(F)O4)nc2n1	i	i	i
C[C@H](CCC(=O)O)[C@H]1CC[C@@H]2[C@H]3[C@@H](C[C@@H](O)[C@]21C)[C@]1(C)CC[C@H](O)C[C@@H]1C[C@@H]3O	i[11.4 µM]	i[11.4 µM]	nt
CC(C)c1cccc(C(C)C)c1NC(=O)Cn1c(=O)cnc2ccccc21	nt	i	?
COCCN(CCOC)c1nc(C)nc2c1nc(-c1ccccc1)n2CCN(C)C	i	i	nt
Cc1ccc(C(=O)Nc2ccc3c(c2)OCO3)o1	i	i	i
Cc1ccccc1OCC(=O)Nc1cccc(NC(=O)c2ccco2)c1	i	i	i
COc1ccc(Nc2nc(-c3sc(N)nc3C)cs2)cc1	i[2.29 µM]	i	?
